The full ranking holds about 18,000 sequences; the median of “log2 normalized intensity” is about 0.36, and the highest 2% start at about 7.3. This excerpt belongs to a sample that is enriched for the highest values.
Each sequence was assayed against T1, HNF4alpha8 (COS-7 nuclear extract) (Homo sapiens, UniProt P41235-5 1-452) (assay: protein-binding microarray; COS-7 nuclear extract on double-stranded Agilent 4x180k PBM; binding buffer, salt, pH and temperature not given in the material; high values mean tight binding). Details: chain copies: 2; label: 3' end of strand 1 on the slide; dsDNA, one strand shown.
T1 sequence: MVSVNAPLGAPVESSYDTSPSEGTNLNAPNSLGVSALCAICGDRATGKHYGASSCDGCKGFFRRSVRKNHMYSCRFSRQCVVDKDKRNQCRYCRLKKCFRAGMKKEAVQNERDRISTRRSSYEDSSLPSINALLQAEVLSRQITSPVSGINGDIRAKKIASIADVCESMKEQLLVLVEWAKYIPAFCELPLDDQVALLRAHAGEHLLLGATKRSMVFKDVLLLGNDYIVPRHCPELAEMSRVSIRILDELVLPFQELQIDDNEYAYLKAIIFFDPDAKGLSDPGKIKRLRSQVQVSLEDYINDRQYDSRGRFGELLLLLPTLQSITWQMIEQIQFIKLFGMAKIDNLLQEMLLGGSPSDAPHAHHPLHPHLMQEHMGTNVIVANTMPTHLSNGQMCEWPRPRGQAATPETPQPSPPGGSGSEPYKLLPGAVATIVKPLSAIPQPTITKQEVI
Outline: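 Nuclear extracts came from COS-7 cells transiently transfected by CaPO4 with a human HNF4α isoform expression vector. They were applied to a custom Agilent SurePrint G3 4x180k array of ~60-nt oligonucleotides, made double-stranded, with ~44,000 test sequences spotted in quadruplicate. Bound HNF4α was imaged at 2-µm resolution on an Agilent G2565CA scanner. Binding signal was taken as background-corrected, normalized gProcessedSignal from Agilent software.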

Sequence | binding signal
CTTCCACCCACTTTATCTTCTATAGGAATTGCCTAGGGAGATTAGAGTATCGGTCGA | 0.738 log2 normalized intensity
CCAGCTAGAAGCAGTGGGACAAAGGTCACAGCCTAGGGAGATTAGAGTATCGGTCGA | 6.82 log2 normalized intensity
GGGTCATGGAGCTGGAGGGCAAAGGTCAGAGCCTAGGGAGATTAGAGTATCGGTCGA | 8.54 log2 normalized intensity
AGAATGTGGTTCTTTTCATTAAATATTTAAGCCTAGGGAGATTAGAGTATCGGTCGA | 0.534 log2 normalized intensity
CTGGATGACCTTTGTCCTGGCACAACTGGAGCCTAGGGAGATTAGAGTATCGGTCGA | 6.78 log2 normalized intensity
GGGTCAGAACCTGCCCATGACCTTTGGACTGCCTAGGGAGATTAGAGTATCGGTCGA | 10.8 log2 normalized intensity
GGAATTTGGACTTCAGCCCAGGCTGATTATGCCTAGGGAGATTAGAGTATCGGTCGA | 4.7 log2 normalized intensity
GCTTGGCAAACATTTCACTTTGCTCCCTCCGCCTAGGGAGATTAGAGTATCGGTCGA | 2.18 log2 normalized intensity
GGGGACCTTTGGCCTTTACCTGTTACTTATGCCTAGGGAGATTAGAGTATCGGTCGA | 4.06 log2 normalized intensity
TTTGACATCACCTAACTTGTGGCTGGGTGAGCCTAGGGAGATTAGAGTATCGGTCGA | 1.15 log2 normalized intensity
ACTGTAACCTTTGCCCCCCTGGGCTCAAGCGCCTAGGGAGATTAGAGTATCGGTCGA | 6.27 log2 normalized intensity
ATGACCTTTGAGCAATAGGAAATGGGAGGGGCCTAGGGAGATTAGAGTATCGGTCGA | 3.35 log2 normalized intensity
GCTTGTTCTCTCCCCCAACCCCACCTTCATGCCTAGGGAGATTAGAGTATCGGTCGA | 4.61 log2 normalized intensity
CCAGTGAGACCCATTTTGGACTTTGACCTCGCCTAGGGAGATTAGAGTATCGGTCGA | 11.8 log2 normalized intensity
AATACTTGCCTAAGGTCAATGTCCTTTTTCGCCTAGGGAGATTAGAGTATCGGTCGA | 4.53 log2 normalized intensity
GGTACTGGAAACTGGGCAAGGTCCATTACGGCCTAGGGAGATTAGAGTATCGGTCGA | 3.56 log2 normalized intensity
AGTGCTGCATGCAAAAAGGCTGACCTTTGAGCCTAGGGAGATTAGAGTATCGGTCGA | 8.62 log2 normalized intensity
TCTCTGGGTCAAAGGTCATCGCACCGGCAGGCCTAGGGAGATTAGAGTATCGGTCGA | 7.54 log2 normalized intensity
CAGCCTTTGGACTTTGAACTGCAACATCAGGCCTAGGGAGATTAGAGTATCGGTCGA | 8.89 log2 normalized intensity
GTGTGTGGCCTGCACAGTTGCACAATGTCAGCCTAGGGAGATTAGAGTATCGGTCGA | 0.815 log2 normalized intensity
TGGTGCTATCTTTGCTCACTGTAACCTTTGGCCTAGGGAGATTAGAGTATCGGTCGA | 4.34 log2 normalized intensity
TTGACCTTCTCTGTTAACCCTTTGCAGCCCGCCTAGGGAGATTAGAGTATCGGTCGA | 2.91 log2 normalized intensity

Sequence | binding signal
ACAGTAGACTTTTTTTTTCTTAATTGCCCTGCCTAGGGAGATTAGAGTATCGGTCGA | 3.18 log2 normalized intensity
GTAAGCACAAAGTACAGCTTTTTGTTTGTGGCCTAGGGAGATTAGAGTATCGGTCGA | 2.02 log2 normalized intensity
TTCCCTAAGATTCTGGTCAAAGGTCAATGAGCCTAGGGAGATTAGAGTATCGGTCGA | 8.22 log2 normalized intensity
TTCCTGGCCTCTCTGCAAATTTGCCTTGTCGCCTAGGGAGATTAGAGTATCGGTCGA | 0.448 log2 normalized intensity
GGATAATGATAAAGAGATTGGACTTTGGCCGCCTAGGGAGATTAGAGTATCGGTCGA | 9.44 log2 normalized intensity
AATGTCTGGAAGTTCTTCCTTAAGTCTAACGCCTAGGGAGATTAGAGTATCGGTCGA | 0.865 log2 normalized intensity
AGTTGGAAAATATTTCTCTGAACTTTGACCGCCTAGGGAGATTAGAGTATCGGTCGA | 8.68 log2 normalized intensity
CAAAATATCTCACTCCCACACTGGTAACCTGCCTAGGGAGATTAGAGTATCGGTCGA | 0.32 log2 normalized intensity
CCATATCACATTTTAAGGTCTGGCATTCTTGCCTAGGGAGATTAGAGTATCGGTCGA | 1.1 log2 normalized intensity
TTCCCCAGTGAGGATGTGTGCTCGAGGTGGGCCTAGGGAGATTAGAGTATCGGTCGA | 1.11 log2 normalized intensity
TGTGTCAAAGGTCACTTAGTCCCTAAGTCTGCCTAGGGAGATTAGAGTATCGGTCGA | 5.26 log2 normalized intensity
ATCAGAGCAAAGTTCAATTTCCAACAAATGGCCTAGGGAGATTAGAGTATCGGTCGA | 3.74 log2 normalized intensity
CCACCTGGAATGTGCTCCCGACTGCTCCACGCCTAGGGAGATTAGAGTATCGGTCGA | 0.00529 log2 normalized intensity
AAAGGTCATCGCACCGGCAGGGGAGAACTTGCCTAGGGAGATTAGAGTATCGGTCGA | 1.24 log2 normalized intensity
GGACTAAGAATTGCTCAACCTGGACCTCATGCCTAGGGAGATTAGAGTATCGGTCGA | 1.89 log2 normalized intensity
TCTGGGATGTTGGGAGGAGTGGACTTTGATGCCTAGGGAGATTAGAGTATCGGTCGA | 6.84 log2 normalized intensity
TGTTTATCAGAGCAAAGTTCAATTTCCAACGCCTAGGGAGATTAGAGTATCGGTCGA | 4.31 log2 normalized intensity
ATATAAAAACTAACCATACTGAGTGTTGGTGCCTAGGGAGATTAGAGTATCGGTCGA | -0.252 log2 normalized intensity
GGACTTTGGGCTGTGTTTTGCCCCTGCAGAGCCTAGGGAGATTAGAGTATCGGTCGA | 4.12 log2 normalized intensity
TTCCCTACCCCCTGGGAGTAACCTGCTTGTGCCTAGGGAGATTAGAGTATCGGTCGA | 2.25 log2 normalized intensity
TTGCAGACCTTGGTCAAAGTGACACATTCCGCCTAGGGAGATTAGAGTATCGGTCGA | 0.772 log2 normalized intensity
GTTACCTTGGGGTCAAAGTACATCCCCTAAGCCTAGGGAGATTAGAGTATCGGTCGA | 7.38 log2 normalized intensity

Source: article PMC10726135, “HNF4α isoforms regulate the circadian balance between carbohydrate and lipid metabolism in the liver”
